Experimental data taken from article PMC8384837, “Expanding the binding specificity for RNA recognition by a PUF domain”.

These sequences were tested against PUM1 PUF domain R5-ERA (Homo sapiens, UniProt Q14671 828-1176, C1007E;Q1011A) (assay: yeast three-hybrid, YBZ-1, SC-Leu-His + 0.5 mM 3-AT, 4 days). Conditions: tags: N-Gal4 AD-HA kept; label: inside an RPR1-promoter hybrid RNA with tandem MS2 sites; ssRNA.
Outline: (§1)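 Each repeat of the Pumilio-1 PUF domain was randomized at its three base-contacting residues, and these libraries were co-expressed from a centromeric plasmid with matching RNA elements in strain YBZ-1. After four days on SC-Leu (input) or SC-Leu-His + 0.5 mM 3-AT (selection), the repeat regions were PCR-amplified and Illumina-sequenced. The interaction score compares variant frequency between input and selection as a log change, computed in log2 with a pseudocount of 1 for absent variants.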

Sequence	binding signal
GGCUAGAACUAGUGGAUCCCCCGGCGCCCGGCGGCUCGAGCCCGGGUAAGUGUUAAUAGUCUGCAUGCCGCCGGGCGCCAUGCCUGCAGGUCGACUCUAGAAAACAUG	1.72 log2 enrichment (interaction score)
GGCUAGAACUAGUGGAUCCCCCGGCGCCCGGCGGCUCGAGCCCGGGUAAGUGUAAAUAGUCUGCAUGCCGCCGGGCGCCAUGCCUGCAGGUCGACUCUAGAAAACAUG	3.08 log2 enrichment (interaction score)
GGCUAGAACUAGUGGAUCCCCCGGCGCCCGGCGGCUCGAGCCCGGGUAAGUGUCAAUAGUCUGCAUGCCGCCGGGCGCCAUGCCUGCAGGUCGACUCUAGAAAACAUG	0.84 log2 enrichment (interaction score)
GGCUAGAACUAGUGGAUCCCCCGGCGCCCGGCGGCUCGAGCCCGGGUAAGUGUGAAUAGUCUGCAUGCCGCCGGGCGCCAUGCCUGCAGGUCGACUCUAGAAAACAUG	2.24 log2 enrichment (interaction score)

What follows are sequences tested against PUM1 PUF domain R3-GRS (Homo sapiens, UniProt Q14671 828-1176, C935G;Q939S) in the same assay as above. Conditions: tags: N-Gal4 AD-HA kept; label: inside an RPR1-promoter hybrid RNA with tandem MS2 sites; ssRNA.
Outline: as §1

Sequence	binding signal
GGCUAGAACUAGUGGAUCCCCCGGCGCCCGGCGGCUCGAGCCCGGGUAAGUGUAAAUAGUCUGCAUGCCGCCGGGCGCCAUGCCUGCAGGUCGACUCUAGAAAACAUG	2.84 log2 enrichment (interaction score)
GGCUAGAACUAGUGGAUCCCCCGGCGCCCGGCGGCUCGAGCCCGGGUAAGUGUAAUUAGUCUGCAUGCCGCCGGGCGCCAUGCCUGCAGGUCGACUCUAGAAAACAUG	1.26 log2 enrichment (interaction score)
GGCUAGAACUAGUGGAUCCCCCGGCGCCCGGCGGCUCGAGCCCGGGUAAGUGUAAGUAGUCUGCAUGCCGCCGGGCGCCAUGCCUGCAGGUCGACUCUAGAAAACAUG	1.73 log2 enrichment (interaction score)

The sequences below were run against PUM1 PUF domain R1-RSN (Homo sapiens, UniProt Q14671 828-1176, S863R;R864S;Q867N) in the same assay as above. Conditions: tags: N-Gal4 AD-HA kept; label: inside an RPR1-promoter hybrid RNA with tandem MS2 sites; ssRNA.
Outline: as §1

Sequence	binding signal
GGCUAGAACUAGUGGAUCCCCCGGCGCCCGGCGGCUCGAGCCCGGGUAAGUGUAAAUCGUCUGCAUGCCGCCGGGCGCCAUGCCUGCAGGUCGACUCUAGAAAACAUG	5.16 log2 enrichment (interaction score)
GGCUAGAACUAGUGGAUCCCCCGGCGCCCGGCGGCUCGAGCCCGGGUAAGUGUAAAUGGUCUGCAUGCCGCCGGGCGCCAUGCCUGCAGGUCGACUCUAGAAAACAUG	2.27 log2 enrichment (interaction score)
GGCUAGAACUAGUGGAUCCCCCGGCGCCCGGCGGCUCGAGCCCGGGUAAGUGUAAAUUGUCUGCAUGCCGCCGGGCGCCAUGCCUGCAGGUCGACUCUAGAAAACAUG	4.41 log2 enrichment (interaction score)
